Lassa entry inh: inhibitors of Lassa virus binding or cell entry. Lassa virus pseudotype entry inhibition, cell reporter. Potency, µM (series often up to 37.9 µM), without a hit: at the top dose activity change, negative = inhibition, actives largely listed as inhibitors. hit rate 1.2% among 300,000; calls by dose curve; tested in HEK293 cells; further: potency means the concentration at half of the fitted maximal effect; nearly all actives have a fitted effect of over 50% in size
HCMV antiviral: inhibitors of human cytomegalovirus | HFF cells, HCMV-luciferase reporter, 72 h; hits give low values | activity change, negative = inhibition, % at 57.5 µM | hit rate 4.5% among 410,000; in the data active means activity change below about -60%; inconclusive means no clear call, values can overlap the other calls; inactive means above about -39%
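Human foreskin fibroblasts infected with luciferase-reporter HCMV at MOI 1 PFU/cell, compounds at two doses. Luciferase measured 72 h post infection; normalized to buffer-only basal and Salinomycin (10uM) controls.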
HCV inh: HCV inhibition. Potency, µM (highest dose often 41.8 µM), for inactives: top-dose activity change, negative = inhibition, hits mostly inhibitors. hit rate 3.4% among 340,000. Huh7.5.1 HCVcc-Cre infection, luciferase reporter, 44 h; active means well fitted inhibition curve with a large enough effect; inconclusive means small, poorly fitted or top-dose-only effect, or another doubt; inactive means no such curve, though single readings can be large or run the other way; further: potency means the concentration at half of the fitted maximal effect
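Luciferase read-out (15 sec integration) after a 15 min room-temperature substrate step quantifies HCVcc-Cre infection. Cells, 1,000 per well, had compound added 4 h post-plating, then virus at ~0.5 moi, and were cultured 44 h.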
FMDV inh: foot and mouth disease virus antiviral activity | FMDV antiviral cell-based qHTS | Potency, µM (doses to about 57.9 µM), inactives show at the highest dose activity change, negative = inhibition, usual class: inhibitors | hit rate 1.2% among 410,000 | AID 1159524; calls by dose curve; tested in HEK293T cells; further: read-out not given here; potency means the concentration at half of the fitted maximal effect; nearly all actives have a fitted effect of over 45% in size
Marburg entry inh: blocks Marburg virus binding to or entry into cells | Marburg virus pseudotyped entry inhibition, cell reporter | Potency, µM (top dose mostly 37.8 µM), without a hit: at the top dose activity change, negative = inhibition, actives largely listed as inhibitors | hit rate 1.8% among 300,000; calls by dose curve; tested in HEK293 cells; further: potency means the concentration at half of the fitted maximal effect
* marks the source's active call; other numbers are inactive results; ? = inconclusive; / = not tested or not shown; + = active, no number; [ ] = dose if it differs, or a comment. This is a sample that favours compounds with a hit; in the whole collection about 7.9% have one here. On the % scale 0 is the no-effect control and ±100 the full control effect.

SMILES	Lassa entry inh	HCMV antiviral	HCV inh	FMDV inh	Marburg entry inh
COc1ccc(/C=N/Nc2nc(C)cc(-c3ccccc3)n2)cc1OC	-24%[46.1 µM]	-86*	?	-8%	?
CCc1nn(CC(=O)NCc2ccc(OC)c(OC)c2)c(=O)c2cc3sc(C)cc3n12	/	37	/	-8%	6%[46.1 µM]
COc1ccc(C(=O)CSc2nn3c(=O)c(C(C)(C)C)nnc3s2)cc1	-22%	44	-10%	14µM*	-8%
N#C[C@H](C(=O)NC1CC1)c1nc2ccccc2nc1N1CCN(C/C=C\c2ccccc2)CC1	/	/	/	/	0%
CC1=C(C(=O)OCCN(Cc2ccccc2)c2ccccc2)C(c2cccc([N+](=O)[O-])c2)C(P2(=O)OCC(C)(C)CO2)=C(C)N1 (stereo not given)	/	-20	/	/	/
CN(CCCC(=O)Nc1ccncc1)S(=O)(=O)c1ccc(Cl)cc1	?	-38	10µM*	?	-32%
Cc1ccc(C(=O)Nc2ccc(S(=O)(=O)NCc3ccco3)cc2)cc1	22%	30	?	86%	-17%
CC(C)CC(=O)Nc1nnc(SCC(=O)Nc2nccs2)s1	-4%	-63*	/	-11%	27%
O=C1/C(=C/c2ccccc2F)SC(=S)N1CC(=O)N1CCCCC1c1cccnc1 (stereo not given)	/	-76*	?	0%	/
C=CCNS(=O)(=O)NC(=O)C1=C(N2CCCC2)COC1=O	/	5	31%	0%	/
CSc1nc(N)nc(SCC(=O)Nc2cccc(F)c2)c1C#N	?	-65*	?	?	?
N#C/C(=C\c1ccc(-c2ccc(Cl)c(C(=O)O)c2)o1)c1nc2ccccc2[nH]1	-1%[46.1 µM]	29	/	28%	10%[46.1 µM]
COc1ccc(S(=O)(=O)NCc2cccnc2)c2ccccc12	15%[46.1 µM]	-2	2%	48%	-21%[46.1 µM]
CNc1ccccc1C(C)(C)c1cc(-c2cccc([N+](=O)[O-])c2)no1	?	?	-28%	-8%	4.5µM*
CCNC(=S)N1CCN(Cc2ccc3c(c2)OCO3)CC1	/	-22	-1%	15%	/
NS(=O)(=O)c1ccc(CCNC(=O)Cn2c(=O)c3cccn3c3ccc(F)cc32)cc1	1%[46.1 µM]	39	/	-6%	/
COc1ccc(-c2cc(=O)c3c(OC)c(OC)c(OC)c(OC)c3o2)cc1	/	21	10µM*	0%	/
Cc1oc(-c2nc3ccccc3n2C)cc1C(=O)c1ccccc1	2.8µM*	16	-4%	-62%	11µM*
CCN1C(=O)[C@H]2[C@@H](c3ccc(-c4ccc(F)cc4)c(OC)c3)N[C@@](Cc3ccccc3)(C(=O)OC)[C@H]2C1=O	/	25	?	-23%	/
NC(=O)c1ccc(NC(=O)C2CCN(S(=O)(=O)Cc3ccccc3)CC2)cc1	-6%[46.1 µM]	8	/	-23%	-2%[46.1 µM]
CC(C)Cc1ccc(C(C)C(=O)Nc2ncccn2)cc1 (stereo not given)	-17%	-31	-16%	-13%	-17%[46.1 µM]
C=C(C)Cc1c(C)c(C#N)c2[nH]c3ccccc3n2c1=O	?	-66*	?	?	13µM*
COc1ccccc1N1CCN(C(=S)Nc2ccc3nc(N4CCOCC4)cc(C)c3c2)CC1	?	4	3.5µM*	?	?
CCOC(=O)c1ccc(NC(=O)c2cn(-c3ccccc3)nc2-c2ccncc2)cc1	-25%	-6	?	?	7.1µM*
O=C(NCc1ccncc1)c1csc(N2CCN(Cc3cccc(C(F)(F)F)c3)C2=O)n1	/	-13	/	/	/
SMILES	Lassa entry inh	HCMV antiviral	HCV inh	FMDV inh	Marburg entry inh
Cc1ccc(C(=O)NCC(=O)NCC(c2ccco2)N2CCCCC2)cc1C (stereo not given)	11%	-3	31%	-9%	4%
CCOc1ccc(NC(=O)NC(CC)Cn2nnc3ccccc3c2=O)cc1 (stereo not given)	10%[46.1 µM]	3	/	-18%	?
O=C(c1ccco1)N1CCC2(CC1)CCN(c1ccncc1)CC2	/	/	/	-12%	/
CCOc1cc(/C=N/NC(=O)Cn2nc([N+](=O)[O-])cc2C)cc(Br)c1OCc1ccccc1F	-12%	-96*	15%	0%	?
CC(NC(=O)CSc1ncn[nH]1)c1ccc(Cl)cc1Cl (stereo not given)	-10%[46.1 µM]	-61*	18%	-10%	-1%[46.1 µM]
N/C(CCN1CCCCC1)=N\O	/	/	/	/	-5%
COc1ccc(CCNC(=O)c2ccc(Nc3nc4ccccc4n4nnnc34)cc2)cc1OC	-11%[46.1 µM]	-114*	/	?	?
Cc1ccc(-n2ncc3c(NC(C)c4ccccc4)ncnc32)cc1 (stereo not given)	6%[46.1 µM]	70	/	8%	/
COc1ccccc1/C=C/C(=O)OCCN1C(=O)c2ccccc2C1=O	/	58	-2%	5%	/
Cc1cc(Nc2ccccc2)nn1C(=O)c1ccc(Br)cc1	3%	?	14µM*	-11%	1%
Cc1ccc(NC(=O)COC(=O)c2cccc3c2C(=O)c2ccccc2C3=O)c(C)c1	-25%	-67*	?	-4%	?
C=CCC[C@@H](Cc1ccc(F)cc1)C(=O)OC[C@H](Cc1c[nH]c2ccccc12)NC(=O)[C@H](CC=C)CC(=O)N(CCO)Cc1ccccc1	/	12	?	?	/
COCC(C)n1c(C)cc(C(=O)COC(=O)CNC(=O)c2ccccc2)c1C (stereo not given)	4%	12	8%	-8%	54%
COc1ccc(-c2c(C)nn3c(N4CCN(c5ccccc5F)CC4)cc(C)nc23)cc1OC	-16%[46.1 µM]	-1	/	-15%	-13%[46.1 µM]
O=C(Nc1nc2ccc(F)cc2s1)C1CCN(S(=O)(=O)c2cc([N+](=O)[O-])ccc2Cl)CC1	?	-6	32µM*	20µM*	?
CCOC(=O)C(CC)Sc1ccc2nnc(CCNS(=O)(=O)c3ccccc3)n2n1 (stereo not given)	-27%[46.1 µM]	-103*	-5%	1%	0%[46.1 µM]
CC(=O)Oc1ccc(C23c4ccccc4C2(OC(C)=O)c2cc(OC(C)=O)ccc23)cc1 (stereo not given)	?	-70*	11µM*	?	?
CCOc1ccc(C(=O)NCC(=O)OCc2c(F)cccc2Cl)cc1	5%	-67*	10%	19%	?
C[N+](C)(CCOc1ccccc1)Cc1ccccc1 (tested in a mixture with another compound)	-4%	8	/	-7%	-1%
NC(=O)c1c(Br)n(C2OC(CO)C(O)C2O)c2ncnc(N)c12 (stereo not given)	?	-83*	?	-21%	?
Cc1cccc(NC(=O)CSc2nc3ccccc3nc2N2CCOCC2)c1C	?	12	/	-25%	-17%[46.1 µM]
COc1cc(NC(=O)Cn2c(=O)n(-c3cccc(C)c3)c(=O)c3c(C)c(C)sc32)cc(OC)c1	-4%	-10	-8%	-5%	?
COc1ccc(-c2cc3nc(NCc4ccc(N(C)C)cc4)n(C)c(=O)c3s2)cc1OC	/	?	/	28µM*	/
CCOC(=O)COc1ccc(/C=C/[N+](=O)[O-])c(OCC(=O)OCC)c1	21µM*	-105*	?	14µM*	5.2µM*
